The entries come from a sample that favours hits as a whole.
Pf Dd2 growth – inhibitors of Plasmodium falciparum Dd2 growth; hit rate 4.3% among 120,000; P. falciparum Dd2 growth, SYBR Green, 72 h; Potency, µM (top dose mostly 28.9 µM), for inactives: at the top dose activity, negative = inhibition, most hits filed as inhibitors; active = well fitted inhibition curve with a large enough effect;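 note: plate controls were DMSO vehicle for no effect and reference drug for full effect; nearly all actives have a fitted effect of over 65% in size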
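Infected erythrocytes (Dd2, 0.3% parasitemia, 2.5% hematocrit final) are added to compound in RPMI-1640/Albumax II medium, grown 72 h at 37C in low oxygen, then lysed with saponin/Triton-X containing SYBR Green and read by fluorescence.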
* = called active by the depositor; i = inactive; [ ] = dose if it differs, or a comment. Potency is the fitted concentration of half-maximal effect.

SMILES | Pf Dd2 growth
Cc1cccc(OCC2(CNS(=O)(=O)c3ccc(Cl)cc3)C[C@@H](O)[C@@H](O)C2)n1 (stereo partly specified) | -6%[44.1 µM]
CC(=O)c1cccc(NC(=O)CCCSc2nc(-c3ccco3)cc(C(F)(F)F)n2)c1 | 3%
CCOc1ccc(NC(=O)c2c(NC(=O)c3ccco3)sc3c2CCC(C(C)(C)C)C3)cc1 (stereo unspecified) | 10µM*
CC1=C[C@@H](CN2CCC(C(N)=O)CC2)[C@H](C(C)C)C[C@H]1Cc1nnc(C(C)(C)C)o1 | i
Cc1ccc2nc(-c3ccco3)c(Nc3ccc4c(c3)OCCO4)n2c1 | -5%
C#C[C@H]1CN2CC[C@H]1C[C@@H]2COC(=O)Nc1ccc(OC(F)(F)F)cc1 | 11µM*
CCOC(=O)c1ccc(N2C(=O)c3n[nH]c(-c4cccs4)c3C2c2ccc(OC)cc2OC)cc1 (stereo unspecified) | 11µM*
Cc1ccc(C)c(NS(=O)(=O)c2ccc3c(c2)n(C)c(=O)n3C)c1 | 15%
Cc1cc(C)cc(NC(=O)N2CCCC2c2nncn2C2CCCC2)c1 (stereo unspecified) | -8%
CC1CCN(Cc2ccc(C(=O)N3CCCC4(CCNC4)C3)o2)CC1 (stereo unspecified) | 3%
CC1=C[C@@H](CN2CCN(C)CC2)[C@H](C(C)C)C[C@H]1Cc1nnc(-c2ccc(N(C)C)cc2)o1 | 4µM*
C=CCN(C)C[C@H]1CN2CC[C@H]1C[C@@H]2CNC(=O)Nc1ccccc1 | -17%[44.1 µM]
O=[S+]1([O-])NCC2(CCN(Cc3cccnc3)CC2)Oc2ncccc21 | 6%
Cc1noc(C)c1[S+](=O)([O-])N1CCC(c2nn(-c3ccc(F)cc3)c(=O)[nH]2)CC1 | i
O=C1C(N2CCN(S(=O)(=O)c3ccc(Cl)cc3)CC2)CCN1CCc1ccccc1 (stereo unspecified) | i
Cc1ccc(OCCC2CCN(C(=O)CCn3nc(C)cc3C)C2)cc1 (stereo unspecified) | i
CCc1ccc(-n2nc(C)c3c(C(=O)N4CCN(c5ccccc5)CC4)cc(C)nc32)cc1 | -12%
CNC(=O)[C@@H]1CN(C(=O)c2ccccc2C(F)(F)F)C[C@H]1CO | 9%
Cc1nc(-c2ccccc2Br)cc([C@H]2CN3CC[C@H]2C[C@@H]3CNC(=O)c2cccs2)n1 | -21%
O=C1CCSc2ccc(S(=O)(=O)Nc3cccc(C(F)(F)F)c3)cc2N1 | 35%
Cc1ccc(CNC(=O)c2cc3c(N(C)Cc4ccccc4)nc(C)cn3n2)cc1 | i
COc1cc(=O)n2c(c1C(=O)Nc1ccc(C)cc1)CCCC2 | i
Cc1nc(N2CCCCC2)n(CC(=O)Nc2cccc(Br)c2)c(=O)c1C | i
Cc1ccc(-n2c(C3CCN(C(=O)c4cc(Cl)ccc4F)CC3)n[nH]c2=O)cc1 | i
O=c1c2nc(NCc3ccccc3)ccc2ncn1Cc1ccccc1 | i
SMILES | Pf Dd2 growth
CCOCCn1c(=O)n(Cc2noc(C(C)(C)C)n2)c2cc(C(=O)O)cnc21 | 2%
COc1ccc(NC(=O)Cn2nc3n(c2=O)CCCCC3)cc1OC | i
Cc1ccc(Cl)cc1NC(=O)c1nnn(Cc2ccccc2)c1N | 1.1µM*
NS(=O)(=O)c1ccc(C(=O)NCCn2cccn2)cc1 | 4%
COc1ccc(C(=O)NC[C@@H]2C=C(C)[C@H](Cc3nnc(-c4ccncc4)o3)C[C@H]2C(C)C)cc1 | 3.5µM*
Cc1cccc(Cn2nnc(C(=O)Nc3cc(C)ccc3C)c2N)c1 | 2µM*
CN1CCCN(CC(=O)N2C[C@H](NS(C)(=O)=O)[C@@H](C3CC3)C2)CC1 | -2%
COc1ccc(CCc2nc3nccc(-c4cc(OC)c(OC)c(OC)c4)n3n2)cc1 | -14%
COc1cccc(S(=O)(=O)N2CCCCCCN(C)C(=O)CC2)c1 | i
O=C1NCc2ccccc2CC12CCCN2Cc1ccc(O)cc1O (stereo unspecified) | -8%
CC(C)CC(=O)Nc1ccc2nc(SCC(=O)N3CCCC3)sc2c1 | -3%
COCCNC(=O)C[C@@H]1C[C@H]2O[C@H](CNC(=O)Nc3ccc(OC)cc3)[C@@H](O)[C@H]2O1 | 14%[44.1 µM]
CCOc1ccc(NC(=O)NC(C)c2c(-n3cccc3)sc(C)c2C)cc1 (stereo unspecified) | -23%
COc1cc(-c2cc(C)c3c(OC)ccc(OC)c3n2)cc2c1OCCNC2 | 11µM*
CN1CC(c2ccccc2)CC2(CCN(C(=O)c3ccccc3)CC2)C1 (stereo unspecified) | i
CC(C)c1ccc(NC(=O)N2CCN(c3ccc(Cl)c(Cl)c3)CC2)cc1 | 4%
Cc1oc2ncnc(N3CCCCC3)c2c1C(=O)Nc1cccc(F)c1 | i
Cc1cc(C)cc(CCC(=O)N2CCC3(CC2)C(C(=O)O)CC(=O)N3C)c1 (stereo unspecified) | -21%
Cc1ccc(CN2CCc3c(cc(C(=O)O)n3C)C2)cc1 | i
O[C@@H]1CC(CNCc2ccc(F)cc2)(COc2ccc(C(F)(F)F)cn2)C[C@@H]1O (stereo partly specified) | 4µM*

Screening results from PubChem.
